LRH-1 inv ag: LRH-1 (NR5A2) inverse agonists, primary screen, cell-based, luminescence, HEK293T, StAR-luciferase reporter; AID 602396, 2012; inhibition, % at 3.6 µM; LRH-1 transfected, 24 h; 0.13% of 360,000 active; Nuclear receptor subfamily 5 group A member 2 (Homo sapiens), O00482;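 active means inhibition above the mean inhibition of all tested compounds plus 3 SD, cut at about 73% in these data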;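 further: 0% = DMSO wells and 100% = reporter-only cells lacking LRH-1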
Target sequence (O00482 whole entry, looked up): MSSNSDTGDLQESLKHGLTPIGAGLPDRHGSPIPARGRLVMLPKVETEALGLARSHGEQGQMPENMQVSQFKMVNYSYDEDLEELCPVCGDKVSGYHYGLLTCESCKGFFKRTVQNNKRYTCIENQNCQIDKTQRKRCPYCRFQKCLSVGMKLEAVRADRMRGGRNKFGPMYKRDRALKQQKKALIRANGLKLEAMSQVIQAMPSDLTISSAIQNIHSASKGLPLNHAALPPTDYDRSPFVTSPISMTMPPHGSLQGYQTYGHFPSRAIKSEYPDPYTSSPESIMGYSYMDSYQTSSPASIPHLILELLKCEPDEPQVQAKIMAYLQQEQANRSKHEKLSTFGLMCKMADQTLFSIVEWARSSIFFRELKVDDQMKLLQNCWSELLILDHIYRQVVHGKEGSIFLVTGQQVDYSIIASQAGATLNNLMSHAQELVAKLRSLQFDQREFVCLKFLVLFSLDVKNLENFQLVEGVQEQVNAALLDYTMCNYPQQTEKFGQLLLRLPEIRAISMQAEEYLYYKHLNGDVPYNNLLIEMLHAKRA
SRC2 inh: inhibition of GAL4-SRC2 driven luciferase reporter, primary screen, SRC2 inhibitor project, cell-based, luminescence; Nuclear receptor coactivator 2 (Homo sapiens), Q15596; HEK293 GAL4-SRC2 luciferase reporter; inhibition, % at 9 µM; 0.17% of 370,000 active; AID 651957, 2012;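 active means inhibition above the mean inhibition of all tested compounds plus 3 SD, set per campaign, cut at about 52% in these data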;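 further: 0% = DMSO treated cells and 100% = cells given Gossypol at 36 µM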
SRC3 inh: SRC3 coactivator transcriptional activity inhibitors, primary screen, cell-based, luminescence | 0.17% of 360,000 active | AID 588352, 2011 | HEK293 GAL4-SRC3 luciferase reporter | Nuclear receptor coactivator 3 (Homo sapiens), Q9Y6Q9 | inhibition, % at 3.6 µM;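 active means inhibition above a per-campaign cutoff, the mean of all compounds plus 3 SD, cut at about 60% in these data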;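 further: 0% = DMSO-treated cells and 100% = gossypol-treated cells at 36 µM; higher means less SRC3-driven luciferase light from the GAL4 reporter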
COUP-TFII inh: NR2F2 transcriptional activity inhibitors, primary screen, cell-based, luciferase reporter, HEK293T, luminescence; inhibition, % at 8.6 µM; HEK293T NGFI-A luciferase reporter; 0.7% of 370,000 active; COUP transcription factor 2 (Homo sapiens), P24468;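 active means inhibition above a per-plate cutoff, mean inhibition of test wells between control levels plus 3 SD, cut at about 38% in these data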;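 further: cells cotransfected with COUP-TFII expression vector driving the NGFI-A reporter; 0% = median of COUP-TF2 test wells and 100% = reporter-only cells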
Gli-Sufu antag: Gli-Sufu pathway antagonists, primary screen, luciferase luminescence, Sufu-KO-LIGHT cells, uHTS; AID 588413, 2011; 0.74% of 340,000 active; Sufu-KO-LIGHT fibroblasts, Gli luciferase reporter luminescence; inhibition, % at 5 µM;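 active means inhibition above about 55%, limit read from the data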;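 further: 0% = DMSO-treated cells and 100% = wells with medium but no cells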
SRC1 inh: SRC1 coactivator transcriptional activity inhibitors, primary screen, cell-based, luminescence; HEK293 GAL4-SRC1 luciferase reporter; AID 588354, 2011; inhibition, % at 3.6 µM; Nuclear receptor coactivator 1 (Homo sapiens), Q15788; 0.12% of 360,000 active;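 active means inhibition above the campaign mean plus 3 SD, with each screening campaign given its own cutoff, cut at about 60% in these data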;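 further: 0% = DMSO treated cells and 100% = gossypol at 36 µM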
VP16 Luc counter: Gal4-VP16 luciferase reporter inhibitors, counter-screen for COUP-TFII antagonist project, cell-based, luminescence, HEK293 | shares compounds with COUP-TFII inh | inhibition, % at 8.5 µM | 25% of 2,500 active; in the data active means inhibition above about 13%
COUP-TFII conf: NR2F2 transcriptional activity inhibitors, confirmation, cell-based, luciferase reporter, HEK293, triplicate; shares compounds with COUP-TFII inh; HEK293 NGFI-A luciferase reporter, luminescence; inhibition, % at 8.5 µM; 45% of 2,500 active; AID 687008, 2013;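 active means mean inhibition over three repeats above a set limit taken from the earlier primary screen, cut at about 38% in these data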;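 further: 100% = cells given the luciferase reporter alone without the COUP-TF2 vector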
Numbers without * were called inactive; · = no result given. In the library only some 1.2% were active in any assay of this set; here they are far more common.

SMILES	LRH-1 inv ag	SRC2 inh	SRC3 inh	COUP-TFII inh	Gli-Sufu antag	SRC1 inh	VP16 Luc counter	COUP-TFII conf
Cc1ccc(C(=O)N2CCC[C@@H]2C(=O)N2CCC[C@H]2C(=O)NCc2ccccc2)cc1C	·	-24	·	14	·	·	·	·
CCCC(=O)NC(c1ccc2c(c1)OCO2)c1cc(Cl)c2cccnc2c1O (stereo not drawn)	-12	·	38	·	32	19	·	·
CCc1nnc(N/N=C/c2c(C)[nH]c3ccccc23)n1N	27	4	6	53*	-1	9	-1	-1
Cc1ccccc1CN1CCCCC(NC(=O)c2ccccc2C)C1=O (stereo not drawn)	·	-8	·	3	·	·	·	·
Cc1cc(C(=O)CSc2ncnc3ccccc23)c(C)n1C1CC1	-20	-5	13	2	12	-38	·	·
O=C(Nc1ccccc1)c1ccc(S(=O)(=O)NCc2cccnc2)cc1	-6	4	-1	32	-15	29	·	·
Cc1cc(C)cc(OCC(O)CN2CCC(CN3C(=O)c4cccc5cccc(c45)C3=O)CC2)c1 (stereo not drawn)	6	31	11	73*	4	-9	7	40*
O=C(NCc1ccccc1)[C@@H]1CCCN1C(=O)[C@H]1CCCN1C(=O)c1ccccc1	·	-4	·	6	·	·	·	·
CCCc1ccc(C(=O)O/N=C(\N)c2ccccn2)cc1	45	59*	47	68*	49	55	-31	53*
CCCOc1ncnc2c1[nH]c1ccccc12	-2	7	-5	40*	12	-27	-41	-1
Cn1cnc([N+](=O)[O-])c1Sc1nnc(-c2ccccc2)c(-c2ccccc2)n1	·	-1	·	9	·	·	·	·
Cc1ccc(C(=O)N/N=C/c2cc(Br)ccc2O)cn1	-6	28	23	-11	19	13	·	·
Cc1ccc(C(=O)O/N=C/c2ccc(N(C)C)cc2)cc1	-12	-9	5	-9	-1	-2	·	·
OC[C@@H]1CN(Cc2ccc(-c3ccccc3)cc2)C[C@H](n2cnc3c(NC4CCC4)ncnc32)O1	45	26	7	69*	·	13	-4	45*
CC(C)(C)OC(=O)N1CCC(N[C@@H](Cc2ccccc2)C(=O)NCC(c2ccccc2)c2ccccc2)(C(=O)NC2CCCCC2)CC1	·	·	·	24	·	·	·	·
CN1CCC(=C2c3ccccc3C=Cc3ccccc32)CC1	14	-2	9	-9	32	-12	·	·
Cc1cc(C)cc(C(=O)OCCCN(C)C2CN(Cc3cn(Cc4cccc(F)c4)nn3)S(=O)(=O)C2)c1 (stereo not drawn)	·	3	·	25	·	·	·	·
N#CCC[C@@H]1CC[C@]2(CCCN(C(=O)c3ccno3)C2)O1	·	-22	·	2	·	·	·	·
Cc1noc(C)c1COc1ccccc1C(=O)N(C)Cc1ccc(C(C)(C)C)cc1	13	-1	25	41*	22	-8	-5	15
CCCCNC(=O)C[C@H]1C[C@@]2(C(=O)OC)C(=C[C@H](C(C)(C)C)O[C@@H]2C)N(CCc2ccc(OC)c(OC)c2)C1=O	·	6	·	14	·	·	·	·
CCN(CC)c1ccc2nc3ccc(N)cc3[n+](-c3ccccc3)c2c1	87*	25	67*	77*	93*	52	21*	73*
COC(=O)Cn1cnc2c(NC(=O)c3ccccc3)ncnc21	·	-4	·	-3	·	·	·	·
Cc1cc(C)n(-c2ccc(C(=O)Nc3ccc(S(=O)(=O)NCc4ccco4)cc3)cc2)n1	25	12	12	75*	-9	33	24*	71*
Cc1cc(N2CCN(C(=O)Oc3ccc(-c4ccccc4)cc3)CC2)c2ccccc2n1	·	18	·	62*	·	·	-1	36
COc1ccc(OCC(=O)Nc2nnc(C)s2)cc1	-11	-26	7	-5	4	-14	·	·
SMILES	LRH-1 inv ag	SRC2 inh	SRC3 inh	COUP-TFII inh	Gli-Sufu antag	SRC1 inh	VP16 Luc counter	COUP-TFII conf
c1ccc(-c2ccc(-c3nc(-c4ccccn4)no3)cc2)cc1	48	67*	66*	63*	81*	56	71*	88*
O=C(CSc1nc2ccccc2o1)Nc1nc2c(s1)CCCC2	29	12	28	52*	7	21	-44	36
CCCCCCCCCC[n+]1cccc2c3ccccc3ccc21	90*	44	82*	83*	89*	58	20*	82*
Cc1ccc2nc(NC(=O)c3ccccn3)sc2c1	-7	28	12	58*	78*	-6	10	28
O=C(NCc1ccco1)C12CN(Cc3ccccc3)CC1C(c1ccc([N+](=O)[O-])cc1)=NO2 (stereo not drawn)	10	-8	6	1	1	-20	·	·
O=C(Cc1ccc(NC(=O)C2CCCN(C(=O)c3ccccc3)C2)cc1)Nc1cccc(C(=O)N2CCCC2)c1 (stereo not drawn)	·	-23	·	5	·	·	·	·
CC(C)CC(=O)c1c(O)cc(O)c2c1OC1=C(C(=O)C(C)(C)C(=O)C1(C)C)C2CC(C)C (stereo not drawn)	·	12	·	-7	·	·	·	·
COCCn1c(-c2ccccc2)csc1=Nc1cccnc1	-3	17	5	26	17	7	·	·
O=C(NCCc1ccccc1)c1ccc2c(c1)OCCO2	56	76*	53	71*	34	48	36*	53*
Cn1cc(/C=C/c2cc[n+](C)cc2)c2cc(Cl)ccc21	56	4	59	59*	40	28	4	26
O=C(NCc1cccs1)C1C2C=CC3(CN(Cc4ccccc4)C(=O)C13)O2 (stereo not drawn)	·	10	·	-9	·	·	·	·
CNC(=O)NC(=O)C(C)OC(=O)c1c2c(nc3ccccc13)/C(=C/c1cccs1)CC2 (stereo not drawn)	-27	11	10	46*	38	7	-37	-15
Cc1c(C(=O)NCc2ccc(C(F)(F)F)cc2)sc(=O)n1Cc1ccc(S(=O)(=O)N(C)C)cc1	29	17	7	42*	·	6	-4	21
CC(CC(=O)Nc1ccc(Cl)c(S(=O)(=O)N2CCOCC2)c1)c1ccccc1 (stereo not drawn)	22	29	18	63*	46	29	4	51*
O=C(c1ccccc1)c1nn(-c2ccc(Cl)cc2)c(=O)cc1C(F)(F)F	85*	69*	64*	40*	12	26	50*	62*
